# PubChem BioAssay (EPA / NIEHS)
# Some structures have more than one record in an assay (separate samples or runs), and their calls can disagree. The source made the active and inactive calls. Rule for the calls: active = hit-call score of the fitted dose curve at least 0.9, where 1 is the maximum; inactive = score below 0.9.
# Columns and labels:
# [1] = APR_HepG2_P-H2AX_72hr: Apredica 72-hour HepG2 Assay for H2AX Phosphorylation (AID 2282916); conditions: imaging, actives raise or lower the signal;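 note: phospho-histone H2A.x immunostain intensity per cell marking DNA damage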
# How it was run: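 Human hepatoma HepG2 cells are dosed across ten concentrations (0.39 to 200 uM, 0.5% v/v DMSO) and incubated 72 hr. Phospho-histone H2A.x is then detected by antibody staining alongside c-Jun and Hoechst, and quantified by automated fluorescence imaging.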
# [2] = APR_HepG2_MitoMembPot_72hr: Apredica 72-hour HepG2 Assay for Mitochondrial Membrane Potential (AID 2282917); conditions: imaging, actives raise or lower the signal
# How it was run: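 HepG2 cells exposed 72 h to compounds at 0.39–200 uM (0.5% v/v DMSO, duplicates); MitoTracker Red CMXRos 250 nM loaded 30 min before 3.7% formaldehyde fixation, imaged by HCS fluorescence. Bidirectional fit versus DMSO.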
# [3] = APR_HepG2_MitoticArrest_72hr: Apredica 72-hour HepG2 Assay for Mitotic Arrest (AID 2282918); conditions: high-content imaging, actives raise or lower the signal
# How it was run: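 HepG2 cells treated 72 h at 0.39–200 uM, 0.5% DMSO final; formaldehyde-fixed, stained with Hoechst 33342 and phospho-histone H3 antibody, imaged by high-content fluorescence; bidirectional fit versus DMSO.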
# [4] = APR_HepG2_MicrotubuleCSK_72hr: Apredica 72-hour HepG2 Assay for Microtubule CSK Stabilty (AID 2282919); conditions: HepG2 microtubule cytoskeleton, high-content imaging, actives raise or lower the signal
# How it was run: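 Ten-point dosing (0.39–200 uM, 0.5% DMSO) of HepG2 for 72 hr, with taxol as the cytoskeletal positive control. The cells were formaldehyde-fixed and then stained with alpha-tubulin/Cy5 and Hoechst. Imaging at 20x used a −2 um Z offset for tubulin.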
# [5] = APR_HepG2_P-H2AX_24hr: Apredica 24-hour HepG2 Assay for H2AX Phosphorylation (AID 2282920); conditions: high-content imaging, actives raise or lower the signal
# How it was run: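 HepG2 cells dosed 24 h at 0.39–200 uM (10 points, duplicate, 0.5% DMSO final). Formaldehyde-fixed and permeabilized, then immunostained for phospho-H2A.x with Hoechst. Fluorescence quantified by high-content imaging, fitted bidirectionally versus DMSO.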
# [6] = APR_HepG2_StressKinase_72hr: Apredica 72-hour HepG2 Assay for Stress Kinase (AID 2282921); conditions: HepG2 stress kinase (phospho-c-Jun) imaging, actives raise or lower the signal
# How it was run: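 After a 72 h compound treatment spanning 0.39 to 200 uM, formaldehyde-fixed cells are labelled for phosphorylated c-Jun and nuclei, imaged by automated fluorescence microscopy, and activity is fitted in both directions relative to DMSO controls.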
# [7] = APR_HepG2_StressKinase_24hr: Apredica 24-hour HepG2 Assay for Stress Kinase (AID 2282922); conditions: HepG2 stress kinase (phospho-c-Jun) imaging, actives raise or lower the signal
# How it was run: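 After 24 hr compound treatment (up to 200 uM, final DMSO 0.5% v/v), HepG2 cells are fixed and multiplex-labeled; phospho-c-Jun intensity is captured by high-content fluorescence imaging and analyzed relative to DMSO.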
# [8] = APR_HepG2_p53Act_72hr: Apredica 72-hour HepG2 Assay for p53 Activation (AID 2282923); conditions: high-content imaging, actives raise or lower the signal;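 note: average cellular p53 protein immunofluorescence intensity in HepG2 cells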
# How it was run: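 Imaging-based endpoint: after 72 hr compound exposure (up to 200 uM, 0.5% DMSO), fixed and permeabilized monolayers were labelled with anti-p53 antibody and imaged; signal change in either direction was fitted relative to DMSO controls.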
# [9] = APR_HepG2_MitoMass_72hr: Apredica 72-hour HepG2 Assay for Mitochondrial Mass (AID 2282924); conditions: high-content imaging, actives raise or lower the signal;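 note: MitoTracker Red CMXRos stain intensity per cell imaged as mitochondrial mass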
# How it was run: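 Steps: treat HepG2 72 hr (0.39–200 uM, duplicate wells); load MitoTracker Red CMXRos, 250 nM, 30 min; fix with 3.7% formaldehyde, permeabilise with 0.5% Triton X-100; capture images, nuclei via Hoechst 33342; fit bidirectionally against DMSO.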
# [10] = APR_HepG2_NuclearSize_72hr: Apredica 72-hour HepG2 Assay for Nuclear Size (AID 2282925); conditions: high-content imaging, actives raise or lower the signal
# How it was run: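 Compounds (0.39–200 uM, final DMSO 0.5%) were applied to HepG2 for 72 hr. Cells were then formaldehyde-fixed, permeabilized and labelled with Hoechst 33342. Nuclear diameter was quantified from six images per well.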
# [11] = ATG_CRE_CIS: Attagene CIS-FACTORIAL HepG2 Assay for human cAMP Responsive Element (CRE) binding protein 3 (AID 2282926); conditions: HepG2 CRE cis-reporter, Attagene multiplexed mRNA; actives raise or lower the signal
# How it was run: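 Induced reporter mRNA from a CRE cis element, measured in HepG2 among many multiplexed units at 24 h. Detection used RT-PCR plus capillary electrophoresis of fluorescent fragments; DMSO served as negative control.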
# [12] = molecular target: CCAAT/enhancer-binding protein beta (Homo sapiens) (UniProt P17676); assay: ATG_C_EBP_CIS: Attagene CIS-FACTORIAL HepG2 Assay for human CCAAT/Enhancer Binding Protein (C/EBP) beta (AID 2282927); conditions: HepG2 Attagene cis-factorial transcription factor reporter; actives raise or lower the signal
# Sequence of CCAAT/enhancer-binding protein beta (Homo sapiens) (P17676 whole entry, looked up, the tested form may be a part): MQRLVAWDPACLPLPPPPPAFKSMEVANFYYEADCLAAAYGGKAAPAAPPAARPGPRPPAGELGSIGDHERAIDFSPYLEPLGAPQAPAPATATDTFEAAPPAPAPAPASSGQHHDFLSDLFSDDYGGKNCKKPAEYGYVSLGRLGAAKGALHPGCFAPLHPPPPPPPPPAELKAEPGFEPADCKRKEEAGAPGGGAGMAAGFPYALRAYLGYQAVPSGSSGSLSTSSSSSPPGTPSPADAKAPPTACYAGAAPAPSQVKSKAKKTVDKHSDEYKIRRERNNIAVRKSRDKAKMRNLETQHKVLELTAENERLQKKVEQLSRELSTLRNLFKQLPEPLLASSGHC
# How it was run: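 Chemical-treated HepG2 cells (24 h) bearing cis-regulated reporter constructs were processed for total RNA, then reverse transcription, PCR amplification, fluorescent primer extension and fragment analysis; gain- and loss-of-signal were fitted against DMSO.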
# [13] = ATG_CMV_CIS: Attagene CIS-FACTORIAL HepG2 Assay for human CMV (Internal Marker) (AID 2282928); conditions: HepG2 CMV promoter reporter, transcription factor profiling; actives raise or lower the signal;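 note: endpoint acts as a background internal control marker rather than a target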
# How it was run: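 24 h chemical treatment, HepG2 with transient multi-reporter transfection; RNA → oligo(dT) RT → PCR → 6-FAM extension → HpaI digest → CE fluorescence. Bidirectional fit, DMSO negative control.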
# [14] = ATG_DR4_LXR_CIS: Attagene CIS-FACTORIAL HepG2 Assay for human Liver X Receptor (LXR), DR4 submotif (AID 2282929); conditions: HepG2 Attagene DR4 cis-reporter, mRNA transcription; actives raise or lower the signal
# How it was run: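 HepG2 cells transiently transfected with cis-promoter-driven multiplexed reporter units (DR4 element) were dosed for 24 h. Reporter mRNA was quantified by RT-PCR, fluorescent primer extension, HpaI digestion and capillary electrophoresis; bidirectional fitting versus DMSO baseline.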
# [15] = molecular target: Aryl hydrocarbon receptor (Homo sapiens) (UniProt P35869); assay: ATG_Ahr_CIS: Attagene CIS-FACTORIAL HepG2 Assay for human Aryl Hydrocarbon Receptor (Ahr) (AID 2282930); conditions: HepG2 AhR cis-factorial reporter transcription; actives raise or lower the signal
# Sequence of Aryl hydrocarbon receptor (Homo sapiens) (P35869 whole entry, looked up): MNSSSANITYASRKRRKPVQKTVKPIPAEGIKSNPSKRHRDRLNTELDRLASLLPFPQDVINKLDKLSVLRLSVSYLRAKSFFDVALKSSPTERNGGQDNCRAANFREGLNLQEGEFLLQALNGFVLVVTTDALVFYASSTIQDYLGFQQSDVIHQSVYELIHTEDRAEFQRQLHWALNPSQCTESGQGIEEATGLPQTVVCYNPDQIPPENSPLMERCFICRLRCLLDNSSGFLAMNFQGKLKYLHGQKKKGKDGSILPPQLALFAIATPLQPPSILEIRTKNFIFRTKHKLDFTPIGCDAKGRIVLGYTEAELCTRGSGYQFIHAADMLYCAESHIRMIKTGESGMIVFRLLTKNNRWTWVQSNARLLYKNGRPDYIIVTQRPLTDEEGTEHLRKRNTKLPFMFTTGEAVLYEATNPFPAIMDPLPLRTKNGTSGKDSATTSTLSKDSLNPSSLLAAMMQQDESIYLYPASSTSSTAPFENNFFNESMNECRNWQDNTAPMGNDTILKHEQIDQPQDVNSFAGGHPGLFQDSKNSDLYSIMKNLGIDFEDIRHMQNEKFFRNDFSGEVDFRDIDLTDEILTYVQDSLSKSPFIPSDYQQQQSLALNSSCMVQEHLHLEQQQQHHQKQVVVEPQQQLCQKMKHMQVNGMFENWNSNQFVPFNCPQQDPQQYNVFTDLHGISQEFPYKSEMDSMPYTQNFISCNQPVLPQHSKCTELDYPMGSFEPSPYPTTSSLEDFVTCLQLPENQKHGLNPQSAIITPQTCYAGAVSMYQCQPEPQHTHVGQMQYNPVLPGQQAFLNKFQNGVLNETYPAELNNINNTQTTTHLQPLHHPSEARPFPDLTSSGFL
# How it was run: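 Following 24 h of chemical dosing, transfected HepG2 liver cells with cis-driven reporter units were lysed for RNA; reporter mRNA was quantified via RT-PCR and capillary electrophoresis, and responses fitted bidirectionally from DMSO.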
# [16] = ATG_AP_1_CIS: Attagene CIS-FACTORIAL HepG2 Assay for human Activator Protein 1 (AP-1) (AID 2282931); conditions: HepG2 Attagene cis-factorial AP-1 reporter mRNA; actives raise or lower the signal
# How it was run: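 HepG2 cells transiently transfected with cis-element-driven multiplex reporter units; 24 h compound exposure. Reporter mRNA quantified by RT-PCR, FAM-labelled fragments resolved by capillary electrophoresis; bidirectional fit versus DMSO baseline.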
# [17] = ATG_BRE_CIS: Attagene CIS-FACTORIAL HepG2 Assay for human Bone Morphogenetic Protein (BMP) Response Element (BRE) (AID 2282933); conditions: HepG2 BMP response element reporter, Attagene transcription factor profiling; actives raise or lower the signal
# How it was run: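 Gain- or loss-of-signal was derived by bidirectional fitting against DMSO controls. The signal came from reporter mRNA, measured by RT-PCR and capillary electrophoresis, in HepG2 cells transiently carrying multiple reporter units and dosed for 24 h.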
# [18] = molecular target: Retinoic acid receptor alpha (Homo sapiens) (UniProt P10276); assay: ATG_DR5_RAR_CIS: Attagene CIS-FACTORIAL HepG2 Assay for human Retinoic Acid Receptor Alpha (RARE), DR5 submotif (AID 2282934); conditions: HepG2 Attagene cis-factorial RARE DR5 reporter, mRNA; actives raise or lower the signal;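 for AC50: reporter responds to endogenous RAR alpha beta and gamma in HepG2 not RARA alone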
# Sequence of Retinoic acid receptor alpha (Homo sapiens) (P10276 whole entry, looked up): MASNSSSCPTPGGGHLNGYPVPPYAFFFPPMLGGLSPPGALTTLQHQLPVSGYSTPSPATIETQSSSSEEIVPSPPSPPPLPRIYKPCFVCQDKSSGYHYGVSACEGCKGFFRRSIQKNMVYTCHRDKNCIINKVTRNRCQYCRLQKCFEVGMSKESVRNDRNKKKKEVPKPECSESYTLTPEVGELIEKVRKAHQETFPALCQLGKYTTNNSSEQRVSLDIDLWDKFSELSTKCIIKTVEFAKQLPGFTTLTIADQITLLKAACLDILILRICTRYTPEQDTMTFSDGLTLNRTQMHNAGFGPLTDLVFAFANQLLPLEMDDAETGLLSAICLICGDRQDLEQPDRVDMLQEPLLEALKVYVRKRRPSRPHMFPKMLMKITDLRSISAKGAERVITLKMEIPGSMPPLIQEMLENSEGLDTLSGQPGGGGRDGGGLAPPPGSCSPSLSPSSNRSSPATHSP
# How it was run: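 Transfected HepG2 reporter cells are exposed to chemicals for 24 h. Then RNA is extracted and the DR5 element reporter transcript is measured by RT-PCR and capillary electrophoresis, with bidirectional curve fitting relative to DMSO.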
# [19] = molecular target: Transcription factor E2F1 (Homo sapiens) (UniProt Q01094); assay: ATG_E2F_CIS: Attagene CIS-FACTORIAL HepG2 Assay for human E2F Transcription Factor 1 (AID 2282935); conditions: HepG2 Attagene cis-reporter, E2F reporter RNA transcripts; actives raise or lower the signal
# Sequence of Transcription factor E2F1 (Homo sapiens) (Q01094 whole entry, looked up): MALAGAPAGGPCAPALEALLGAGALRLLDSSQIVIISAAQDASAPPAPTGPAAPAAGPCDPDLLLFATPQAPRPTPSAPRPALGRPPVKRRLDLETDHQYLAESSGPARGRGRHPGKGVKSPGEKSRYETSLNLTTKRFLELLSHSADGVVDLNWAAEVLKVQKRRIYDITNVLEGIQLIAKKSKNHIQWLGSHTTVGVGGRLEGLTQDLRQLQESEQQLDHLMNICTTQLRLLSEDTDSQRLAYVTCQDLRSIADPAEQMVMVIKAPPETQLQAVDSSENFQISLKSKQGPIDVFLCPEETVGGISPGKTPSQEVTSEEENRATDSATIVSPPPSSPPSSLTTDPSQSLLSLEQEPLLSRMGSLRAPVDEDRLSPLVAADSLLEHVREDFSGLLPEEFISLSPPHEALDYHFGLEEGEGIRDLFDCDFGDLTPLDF
# How it was run: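 First, HepG2 cells were transfected with reporter transcription units. Next, they were dosed for 24 h. Then RNA was isolated, converted to cDNA, PCR-amplified, FAM-labeled, HpaI-digested and analyzed by capillary electrophoresis.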
# [20] = ATG_AP_2_CIS: Attagene CIS-FACTORIAL HepG2 Assay for human Activator Protein 2 (AP-2) (AID 2282932); conditions: HepG2 AP-2 cis-reporter, Attagene transcription factor profiling; actives raise or lower the signal
# How it was run: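 Cells (HepG2) transfected with promoter-driven reporter constructs, treated 24 h. Total RNA reverse-transcribed, reporter cDNA PCR-amplified, FAM-labelled by primer extension, digested, resolved by capillary electrophoresis. Activity fitted both directions versus DMSO.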
smiles,measurement,setting,value
C[C@]12C[C@H](O)[C@H]3[C@@H](CCC4=CC(=O)CC[C@@]43C)[C@@H]1CC[C@@H]2C(=O)CO,AC50,[1],34.5 µM (active)
same,AC50,[2],120 µM (active)
same,AC50,[3],86.1 µM (active)
same,outcome,[4],inactive
same,AC50,[5],96.6 µM (active)
same,outcome,[6],inactive
same,outcome,[7],inactive
same,outcome,[8],inactive
same,AC50,[9],148 µM (active)
same,outcome,[10],inactive
same,outcome,[11],inactive
same,outcome,[12],inactive
same,outcome,[13],inactive
same,outcome,[14],inactive
same,outcome,[15],inactive
same,outcome,[16],inactive
same,outcome,[17],inactive
same,outcome,[18],inactive
same,outcome,[19],inactive
S=C([S-])NCCNC(=S)[S-].[Mn+2],outcome,[1],inactive
same,outcome,[2],inactive
same,outcome,[3],inactive
same,AC50,[4],103 µM (active)
same,outcome,[5],inactive
same,outcome,[6],inactive
same,outcome,[7],inactive
same,AC50,[9],166 µM (active)
same,outcome,[10],inactive
same,outcome,[11],inactive
same,outcome,[14],inactive
same,outcome,[15],inactive
same,outcome,[16],inactive
same,outcome,[20],inactive
same,outcome,[17],inactive
same,outcome,[19],inactive
CCOC(=O)C(C)Oc1ccc(Oc2cnc3cc(Cl)ccc3n2)cc1 (centres undefined),outcome,[1],inactive
same,AC50,[2],13.6 µM (active)
same,outcome,[3],inactive
same,AC50,[4],95.1 µM (active)
same,outcome,[5],inactive
same,outcome,[6],inactive
same,outcome,[7],inactive
same,outcome,[9],inactive
same,outcome,[10],inactive
same,outcome,[11],inactive
same,outcome,[13],inactive
same,outcome,[14],inactive
same,outcome,[15],inactive
same,outcome,[16],inactive
same,outcome,[20],inactive
same,outcome,[17],inactive
same,outcome,[18],inactive
same,outcome,[19],inactive
CC(C)(C)[C@@H](O)[C@@H](Cc1ccc(Cl)cc1)n1cncn1,outcome,[1],inactive
same,outcome,[2],inactive
same,outcome,[3],inactive
same,outcome,[4],inactive
same,outcome,[5],inactive
same,outcome,[6],inactive
same,outcome,[7],inactive
same,outcome,[8],inactive
same,outcome,[9],inactive
same,outcome,[10],inactive
same,AC50,[11],13.5 µM (active)
same,AC50,[12],3.43 µM (active)
same,outcome,[13],inactive
same,outcome,[14],inactive
same,AC50,[16],13.5 µM (active)
same,outcome,[20],inactive
same,AC50,[17],13.7 µM (active)
same,AC50,[18],32.1 µM (active)
same,outcome,[19],inactive
CCSC(=O)N(CC(C)C)CC(C)C,outcome,[1],inactive
same,outcome,[2],inactive
same,outcome,[3],inactive
same,outcome,[4],inactive
same,outcome,[5],inactive
same,outcome,[6],inactive
same,outcome,[7],inactive
same,outcome,[8],inactive
same,outcome,[9],inactive
same,outcome,[10],inactive
same,outcome,[11],inactive
same,outcome,[12],inactive
same,outcome,[13],inactive
same,outcome,[14],inactive
same,outcome,[15],inactive
same,outcome,[16],inactive
same,outcome,[20],inactive
same,outcome,[17],inactive
same,outcome,[18],inactive
same,outcome,[19],inactive
N#CSCSc1nc2ccccc2s1,outcome,[1],inactive
same,AC50,[2],25.2 µM (active)
same,outcome,[3],inactive
same,outcome,[4],inactive
same,outcome,[5],inactive
same,outcome,[6],inactive
same,outcome,[7],inactive
same,outcome,[9],inactive
same,outcome,[10],inactive
same,AC50,[11],18.2 µM (active)
same,outcome,[11],inactive
same,AC50,[14],3.05 µM (active)
same,outcome,[14],inactive
same,outcome,[15],inactive
same,AC50,[16],3.02 µM (active)
same,outcome,[16],inactive
same,AC50,[20],9.15 µM (active)
same,outcome,[20],inactive
same,AC50,[17],3.03 µM (active)
same,outcome,[17],inactive
same,outcome,[18],inactive
same,outcome,[19],inactive
